We go through 107 sequences from PubChem BioAssay AID1508600 (Functional Genomics Laboratory (NCATS/FGL), 2020).

Out of some 53,000 sequences screened, about 3,700 (7%) were called active.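 How the source made its calls: active means gene knockdowns whose robust z-score for IL-1 alpha signal is at least 2 or at most -2, so actives lie on both sides; inactive means the rest.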 The entries come from a sample that favours actives as a whole.

This assay is described as follows: Components of the Cytosolic LPS Sensing Pathway: Gene Identification via Genome-wide siRNA Screen.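 Further: robust z of the log signal after scaling to non-targeting control siRNA wells of the plate.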 To be noted: RAW264.7 macrophages, IL-1a HTRF, actives lie on both sides, screened at 100 nM (by protocol), cells primed 5 h with Pam3CSK4 first. Put shortly:
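Mouse macrophage line RAW264.7 is transfected with siRNA (100 nM final), grown 48h, primed with TLR ligand Pam3CSK4 5 h and given intracellular LipidA 24 h. IL-1a in supernatant is read by HTRF and viability by luminescence.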
(Time-resolved FRET reads energy transfer from a long-lived donor to a nearby acceptor.)
“GGAAUUUGAUUCUCUGCCUTT against Zfp646”: the z-score was 2.96 (active).

Regarding GGUGGGCUACGAACUAAAGTT against Prpf31, the z-score was 0.664 (inactive).

On to GGAUCUUUUCCAAAGAAAUTT against Dusp10, for which the z-score is -0.409 (inactive).

For CCCAAGCAAUUACAGUACUTT against Olfr263, the z-score is -0.543 (inactive).

As to CCUCUUGAGGUCUCGUCAATT against Fam221b, the z-score is -0.0968 (inactive).

For the sequence GGGAAAACAGGUACGACUGTT against Odf1, the z-score was -0.743 (inactive).

On to GCCACGCAAUAAAGCAUCUTT against Sars, for which the z-score was -0.284 (inactive).

Consider GGUCCUAACCGACAUGUCUTT against Vrk1, for which the z-score was 0.305 (inactive).

For GGUGAUCAAUCCUCUAAUATT against Eid2, the z-score was 2.61 (active).

With CGAAACUCCCAUUGUUAAUTT against Zfp521, the z-score was 1.29 (inactive).

For GGAGCGAGAAGCUUUAGAATT against Ubxn1, the z-score is 0.61 (inactive).

Consider GGUCUCACUGAAAAUGAAATT against Ces1g, for which the z-score was -0.656 (inactive).

Turning to GCCAAUGCCCUUGUGCAAATT against Olfr344, the z-score is 0.301 (inactive).

Turning to GGACCAUGUUAGAGCAUGCTT against Traf2, the z-score was -2.36 (active).

For GCGGAACUUUCAUUGCUGGTT against Rabggta, the z-score is 1.85 (inactive).

For GCGAAAUCAACAGUCAAUUTT against Ep300, the z-score was 0.458 (inactive).

Turning to GGAAUCUAGCUGAGAAAAUTT against Lepr, the z-score was -0.62 (inactive).

For “GGUAGAGGUUAUAUAGGCATT against Ms4a6d”, the z-score was 0.282 (inactive).

Regarding GGAAAGAAUGAGGAUGUGGTT against Pitx2, the z-score was -2.07 (active).

As for CCCAAGAUCUAAGAGUAUUTT against Rin3, the z-score is -1.18 (inactive).

Regarding GGUGACUAACGAGAUCAUUTT against Slc19a1, the z-score is 0.913 (inactive).

Consider GGAGUAUGAUAAUGAACCATT against Areg, for which the z-score was -0.0698 (inactive).

Turning to GGUGAUGUCAAGAGUUUUCTT against Hacd2, the z-score is 3.56 (active).

On to GGGAGGAAGAAGAAGGUCATT against Atp1b4, for which the z-score was -0.193 (inactive).

On to GGGAGUGGCUCCUCAGAAATT against AW549877, for which the z-score is -1.98 (inactive).

Take GGAGAGAGGACAACUUCUCTT against Mrm1: the z-score was 1.3 (inactive).

With GGGUGAUGCCCUUGAAUCUTT against Twf2, the z-score was 2.48 (active).

As for GGGUUUCUUGAUUCUGACCTT against Ccl5, the z-score is -2.33 (active).

Turning to GGCAAACAUGAAGAGAAGCTT against Hspb8, the z-score is 0.0665 (inactive).

With GGAAGAGGCUAUUGCAUCGTT against Atrnl1, the z-score is -0.768 (inactive).

On to GGAUGUUUGCUCUUGAGCGTT against Isoc1, for which the z-score is -2.17 (active).

Turning to CCUAUAACAUCCACCUUCATT against Yipf3, the z-score is -0.508 (inactive).

For GGGAUUUGCCAAAGAAUAGTT against AI597479, the z-score is 0.875 (inactive).

Turning to GGAUGCUUACGGGAGACGATT against Tmem9, the z-score is -0.595 (inactive).

As to GGAACGUACAGGAUAAUCUTT against Krt79, the z-score was 4.28 (active).

For the sequence GACAUACAAUCUCCUACAUTT against Olfr478, the z-score is 0.818 (inactive).

AGUUAGCCUUGAGGAGAAUTT against Olfr1512: the z-score is 0.503 (inactive).

With GCACUAGCAGGAUUCAUUGTT against Gabrb2, the z-score is -1.25 (inactive).

In the case of GGUCGACAGAUCAAGCCUUTT against Psmb3, the z-score is -2.18 (active).

Regarding GGCCUUUACAUGUCCCAGCTT against BC002059, the z-score is 0.456 (inactive).

Regarding GGAGUACAUUGUGAAUGUUTT against Tnr, the z-score was -1.44 (inactive).

Take GGAGAAGAAUUCUUACAGGTT against Fbxo16: the z-score was 0.468 (inactive).

Regarding GGAUGUCUCAAAGUAAGAATT against Cd55b, the z-score was -0.124 (inactive).

For the sequence CCGCACCAUUCAGCUUUUUTT against Mmgt2, the z-score is 0.446 (inactive).

Take GGAUAGCUGCCAACACUACTT against Baiap2l2: the z-score is -0.689 (inactive).

Turning to CCGAUUUCCACAUCUGUCATT against Fam104a, the z-score is -2.45 (active).

Take GCACCUCCACAAGAAUGAATT against Six2: the z-score was 0.466 (inactive).

For GCAAGAUCCAGAACACUCATT against Adora1, the z-score was -0.781 (inactive).

As to CCAUAUGUCCUGUUUAAGATT against Grik2, the z-score is 0.304 (inactive).

For the sequence GGGCCCGAUGAAGCAAAAATT against Hnrnpr, the z-score is -1.49 (inactive).

Consider CCUAUUCAUCAUAACUCAUTT against Tdo2, for which the z-score is 0.129 (inactive).

Turning to GGUUUUAAAGCAUCUUCGUTT against Pard6g, the z-score was -0.284 (inactive).

Turning to GGUAUCGACCACAGAUCAUTT against Plxnd1, the z-score is 1.77 (inactive).

Regarding GGUCCUUUGAUGCUGACUGTT against Sfrp4, the z-score was -2.07 (active).

On to GCACUGAAGCCUAGCUGUUTT against BC051142, for which the z-score was 1.41 (inactive).

For the sequence CCAAAAGUGGAGAGCGACATT against Cnrip1, the z-score is -1.32 (inactive).

As for GGUGUCUCUCCAGGAUAACTT against Ctrl, the z-score is -0.511 (inactive).

On to GGUGGAAAAUGGUUGGUUUTT against Mfap3, for which the z-score was -0.493 (inactive).

GGCAACACGAUGCAGCAGUTT against Fam50a: the z-score is -0.36 (inactive).

With CCGUAUUAGAAAGUAGAUATT against Arpp19, the z-score was 2.01 (active).

Regarding CCGUGAUAAUGUAACACCUTT against Prtg, the z-score was 0.0383 (inactive).

Consider GGAACAAGAAGAAGAAAAATT against Slco3a1, for which the z-score is -1.03 (inactive).

As for GGGAAGUGGGAUUCCUAAGTT against Fam220a, the z-score was 0.218 (inactive).

Take GCUGGUCUUUCAAGUCAAGTT against Stat5b: the z-score was 2.62 (active).

Consider GGAUUUCUUCCAGAAGAUGTT against Grhpr, for which the z-score is -1.54 (inactive).

For the sequence “GGUGUCAGCUUACCAUUCATT against Triap1”, the z-score was -0.329 (inactive).

As to GCAGACAGAGUUUUAACGUTT against Fancl, the z-score is -0.381 (inactive).

As for GGUGUCUGCUUCUUCAAAGTT against Slc25a26, the z-score is -2.33 (active).

For GCUCAUGAUCAUAUCAUGATT against 1810055G02Rik, the z-score is 0.647 (inactive).

Consider GCAUGAAGAGCUAAUGCUATT against Eprs, for which the z-score was -0.364 (inactive).

GGCUGGAGCCUCAAAUAUCTT against Rapsn: the z-score was -0.574 (inactive).

For the sequence GGAGACCAAAAUUUCUUGGTT against Sox9, the z-score is 0.0192 (inactive).

With “GCGCAACUAAAACAGAUUGTT against Eif2ak1”, the z-score was 2.2 (active).

Turning to GGAUAAUUGGGAUGAUGACTT against Sem1, the z-score is -2.24 (active).

Consider CCCUAAUUCAUUAGCUAUATT against Dhdds, for which the z-score is 0.111 (inactive).

As to GGAUCUUGACUUUGAUAUGTT against Trpm4, the z-score is 0.0632 (inactive).

GGACGUGCUCAAGUUCAUCTT against Ift172: the z-score was 0.519 (inactive).

In the case of GGUCCAUAACUUGUGUGCUTT against 3300002I08Rik, the z-score is -0.462 (inactive).

Regarding CGAAGGCUUUUGAAUUCAATT against Pcdh17, the z-score is 0.41 (inactive).

Consider GAGUAGGAAUUAGAAUGAUTT against Tmem47, for which the z-score is -0.00808 (inactive).

GGUUUGUUUUACAAAAUGCTT against Zdhhc5: the z-score is 0.37 (inactive).

As for ACAAAUCCACGUGCAAUGUTT against Cyp2d9, the z-score is 0.943 (inactive).

In the case of GGCCCUCUGAGAUUAAUGUTT against Nfkbid, the z-score was 2.58 (active).

For “GCUAUGUAACACACCGCUGTT against Ticam1”, the z-score is -1.24 (inactive).

Turning to GCCAAGCUCGCCAAGAUUATT against P4ha2, the z-score is 0.273 (inactive).

On to GGUUUAUAUCCGUACACCUTT against Sp2, for which the z-score is 1.97 (inactive).

Turning to CCUAUUAAUAUGGAAAGUGTT against Arcn1, the z-score is 0.675 (inactive).

Turning to GGAAUUCUUUCCAAACUGGTT against Steap1, the z-score is -0.0141 (inactive).

For the sequence GCAAUUUAAGUUUAGGAGATT against Heatr1, the z-score is -0.215 (inactive).

Take GCCAUGUUAAAUUCUCUACTT against Poln: the z-score was 0.575 (inactive).

Take GCCAAGGUGGAAUUUUUGGTT against Gpx8: the z-score was 0.139 (inactive).

On to GGGAAUAUUUUCAAGUUGCTT against Tmem14a, for which the z-score is 0.795 (inactive).

As for GGGCUCGUAAAGAAAGAAGTT against Cep41, the z-score is -1.15 (inactive).

As for CCCACUUUGAAAAAGACUCTT against Mei4, the z-score is 2.5 (active).

For CCUAAAAUACUUUACCGGGTT against Bckdhb, the z-score was -0.025 (inactive).

As for GCUGAAUACCCUUUUAGUUTT against Atp2c1, the z-score is 0.317 (inactive).

Consider GGUCAGGUUGAGGACAUAATT against Vwa1, for which the z-score was 1.28 (inactive).

For GGACACUAUGACGGAAGUATT against Apoe, the z-score is -1.13 (inactive).

For GGCGAAUUAUUGAAAACGUTT against Actr8, the z-score is 0.916 (inactive).

With GGACAAGAACCUGAAGCGGTT against Cdk5r1, the z-score is -0.355 (inactive).

On to CGAAUUUUGGAGAUGUAUGTT against Ddias, for which the z-score was 0.376 (inactive).

GGAUACACUGUUUGAAUGUTT against Cks1b: the z-score was 0.00229 (inactive).

Take GCGGGCCAUAAAGAGACAUTT against Timm17a: the z-score was -0.164 (inactive).

Turning to GCUUCAGGAGCUCUACUGUTT against Catsper3, the z-score was -0.736 (inactive).

As for GGUCUACGCUAUCCUAGUUTT against Grin1, the z-score is -2.23 (active).

Take CGAAGAGAUCUCACUAUAATT against Trnt1: the z-score was 1.21 (inactive).

Regarding GGCUUUCGCUAGAAAACUCTT against Sftpc, the z-score is 0.531 (inactive).
